Experiment [1] is described as follows: ATG_M_06_TRANS: Attagene TRANS-FACTORIAL HepG2 Assay for M06 Transcription Factor (Internal Marker) (AID 2282983; active means hit-call score of the fitted dose curve at least 0.9, where 1 is the maximum;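 further: reporter transcript level by RT-PCR then capillary electrophoresis fluorescence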). The note with it: HepG2 Attagene TRANS M06 internal marker reporter. The procedure, abridged:
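Internal-marker background readout from a multiplexed TRANS reporter system in HepG2; 24 h dosing; mRNA induction quantified by RT-PCR plus capillary electrophoresis fluorescence; DMSO as negative control and baseline.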

In experiment [2] the target is Transcriptional activator Myb (Homo sapiens) (UniProt P10242). As to the kind of experiment: ATG_Myb_CIS: Attagene CIS-FACTORIAL HepG2 Assay for human Myeloblastosis (Myb) Proto-Oncogene Transcription Factor (AID 2282986). The settings on record: HepG2 Attagene CIS-FACTORIAL Myb reporter transcription; actives raise or lower the signal. The procedure, abridged:
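Transiently transfected HepG2 cells, treated 24 h. Reporter mRNA quantified by RT-PCR/capillary electrophoresis; bidirectional fit relative to DMSO.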

In experiment [3] the target is Nuclear respiratory factor 1 (Homo sapiens) (UniProt Q16656). Briefly: ATG_NRF1_CIS: Attagene CIS-FACTORIAL HepG2 Assay for human Nuclear Respiratory Factor 1 (NRF1) Orphan Gene (AID 2282987). The note with it: HepG2 NRF1 cis-element reporter, Attagene multiplex; actives raise or lower the signal. The method, boiled down:
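Cells (HepG2, transient MRTU transfection) are exposed to compound for 24 h, then RNA isolated and reporter mRNA amplified and fluorescently labelled. Fragments are separated by capillary electrophoresis; signal change is fitted bidirectionally relative to DMSO.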

Experiment [4] in a line: ATG_NFI_CIS: Attagene CIS-FACTORIAL HepG2 Assay for human Nuclear Factor I (NFI) (AID 2282989). The settings on record: HepG2 cis-regulatory reporter, NFI response element transcription; actives raise or lower the signal. The method, boiled down: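 HepG2 cells transiently transfected with cis-element-driven multiplexed reporter transcription units, dosed for 24 h. Reporter mRNA quantified by RT-PCR, fluorescent labelling, HpaI digestion and capillary electrophoresis; bidirectional fit versus DMSO baseline.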

Experiment [5] addresses Myc proto-oncogene protein (Homo sapiens) (UniProt P01106). Briefly: ATG_Myc_CIS: Attagene CIS-FACTORIAL HepG2 Assay for human Myelocytomatosis (Myc) Proto-Oncogene Transcription Factor (AID 2282990). The note with it: HepG2, Attagene cis-reporter transcription factor activity; actives raise or lower the signal. The method, boiled down: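 Transiently transfected HepG2 cells bearing cis-promoter reporter units for endogenous transcription factors; 24 h exposure. Reporter mRNA measured by RT-PCR, 6-FAM primer extension, HpaI cut and capillary electrophoresis; bidirectional fit relative to DMSO.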

The nature of experiment [6]: ATG_NF_kB_CIS: Attagene CIS-FACTORIAL HepG2 Assay for human Nuclear Factor Kappa B (NF-kB) (AID 2282991). The note with it: HepG2 Attagene cis-factorial NF-kB reporter mRNA; actives raise or lower the signal. The procedure, abridged: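 Measures mRNA induction of an NF-kB-responsive cis-element reporter in HepG2 cells transfected with multiple reporter units, sampled 24 h post-dosing; quantified by fluorescence after RT-PCR and capillary electrophoresis, fitted for activation or inhibition against DMSO.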

The nature of experiment [7]: ATG_NRF2_ARE_CIS: Attagene CIS-FACTORIAL HepG2 Assay for human Nuclear Factor Erythroid 2 Related Factor 2 (NFR2) response to Antioxidant Response Elements (ARE) (AID 2282992).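 On AC50: reporter mRNA level measured by RT-PCR and capillary electrophoresis fluorescence.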 The note with it: HepG2 Attagene ARE/NRF2 reporter, transcription factor activity; actives raise or lower the signal. The procedure, abridged:
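Transient MRTU transfection of HepG2; 24 h compound exposure; TriZol RNA, RT with oligo(dT), PCR, 6-FAM primer extension, HpaI cut, CE. Bidirectional fit vs DMSO.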

The target in experiment [8] is Nuclear receptor subfamily 4 group A member 2 (Homo sapiens) (UniProt P43354). As to the kind of experiment: ATG_NURR1_TRANS: Attagene TRANS-FACTORIAL HepG2 Assay for human Nuclear Receptor Related Protein 1 (NURR1) (AID 2282985; active means hit-call score of the fitted dose curve at least 0.9, where 1 is the maximum). The note with it: HepG2 Attagene TRANS reporter, mRNA readout. The procedure, abridged:
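HepG2 / transient MRTU transfection / 24 h compound exposure / RT-PCR + CE fluorescence of reporter mRNA / gain-of-signal vs DMSO.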

A short description of experiment [9]: ATG_M_32_TRANS: Attagene TRANS-FACTORIAL HepG2 Assay for M32 Transcription Factor (Internal Marker) (AID 2282984; active means hit-call score of the fitted dose curve at least 0.9, where 1 is the maximum;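 further: transcript level of a background control reporter unit measured by RT-PCR and capillary electrophoresis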). The settings on record: HepG2 Attagene TRANS M32 internal marker reporter. The method, boiled down:
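Capillary electrophoresis of 6-FAM-labelled reporter fragments gives the signal; data fitted for gain over DMSO negative control. Source: HepG2 cells bearing transient multiple reporter transcription units, 24 h exposure.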

The target of experiment [10] is Oxysterols receptor LXR-alpha (Homo sapiens) (UniProt Q13133). As to the kind of experiment: ATG_LXRa_TRANS: Attagene TRANS-FACTORIAL HepG2 Assay for human Liver X Receptor alpha (LXRa) (AID 2282980; active means hit-call score of the fitted dose curve at least 0.9, where 1 is the maximum). The note with it: HepG2 Attagene TRANS reporter, LXRa transactivation. The procedure, abridged: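 In this multiplexed TRANS system, compounds act on HepG2 cells carrying GAL4-UAS reporter units and a receptor-GAL4 fusion for 24 h. Induced reporter RNA is amplified, fluorescently labelled and sized by capillary electrophoresis, with DMSO as baseline.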

Records with an inconclusive call do not appear. Calls of active or inactive are those of the source. How the source made its calls, unless noted: active means hit-call score of the fitted dose curve at least 0.9, where 1 is the maximum; inactive means score below 0.9.

Chain of Transcriptional activator Myb (Homo sapiens) (P10242 whole entry, looked up): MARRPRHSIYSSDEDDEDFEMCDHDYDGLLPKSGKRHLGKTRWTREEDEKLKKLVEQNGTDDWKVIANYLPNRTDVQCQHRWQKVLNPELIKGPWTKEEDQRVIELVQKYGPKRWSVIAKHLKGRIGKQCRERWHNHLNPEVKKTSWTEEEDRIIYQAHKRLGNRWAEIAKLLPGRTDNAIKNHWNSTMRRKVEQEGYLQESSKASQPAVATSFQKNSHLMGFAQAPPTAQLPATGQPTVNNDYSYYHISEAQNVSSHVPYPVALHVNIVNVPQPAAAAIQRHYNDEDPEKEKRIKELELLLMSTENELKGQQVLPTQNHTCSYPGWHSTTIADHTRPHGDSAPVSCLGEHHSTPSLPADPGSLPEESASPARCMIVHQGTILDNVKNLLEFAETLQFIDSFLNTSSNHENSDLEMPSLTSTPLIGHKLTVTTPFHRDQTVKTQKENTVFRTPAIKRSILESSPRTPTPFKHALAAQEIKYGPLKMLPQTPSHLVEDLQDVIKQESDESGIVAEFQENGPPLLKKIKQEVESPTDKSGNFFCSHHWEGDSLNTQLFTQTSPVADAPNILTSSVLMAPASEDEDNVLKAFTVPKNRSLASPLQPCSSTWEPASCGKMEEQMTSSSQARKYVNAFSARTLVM
Chain of Nuclear respiratory factor 1 (Homo sapiens) (Q16656 whole entry, looked up, the tested form may be a part): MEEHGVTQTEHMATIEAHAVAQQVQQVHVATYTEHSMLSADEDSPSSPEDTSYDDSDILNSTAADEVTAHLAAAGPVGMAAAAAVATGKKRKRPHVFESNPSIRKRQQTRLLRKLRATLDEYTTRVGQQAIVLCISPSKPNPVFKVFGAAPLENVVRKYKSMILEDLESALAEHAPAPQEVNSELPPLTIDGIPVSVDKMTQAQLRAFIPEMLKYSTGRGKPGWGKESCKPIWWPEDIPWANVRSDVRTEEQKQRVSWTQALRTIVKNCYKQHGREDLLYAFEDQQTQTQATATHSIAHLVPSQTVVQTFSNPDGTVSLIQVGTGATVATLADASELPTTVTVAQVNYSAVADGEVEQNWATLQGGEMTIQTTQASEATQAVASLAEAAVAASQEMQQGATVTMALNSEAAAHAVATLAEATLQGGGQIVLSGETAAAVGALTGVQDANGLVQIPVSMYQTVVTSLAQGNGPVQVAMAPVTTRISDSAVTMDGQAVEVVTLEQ
Chain of Myc proto-oncogene protein (Homo sapiens) (P01106 whole entry, looked up): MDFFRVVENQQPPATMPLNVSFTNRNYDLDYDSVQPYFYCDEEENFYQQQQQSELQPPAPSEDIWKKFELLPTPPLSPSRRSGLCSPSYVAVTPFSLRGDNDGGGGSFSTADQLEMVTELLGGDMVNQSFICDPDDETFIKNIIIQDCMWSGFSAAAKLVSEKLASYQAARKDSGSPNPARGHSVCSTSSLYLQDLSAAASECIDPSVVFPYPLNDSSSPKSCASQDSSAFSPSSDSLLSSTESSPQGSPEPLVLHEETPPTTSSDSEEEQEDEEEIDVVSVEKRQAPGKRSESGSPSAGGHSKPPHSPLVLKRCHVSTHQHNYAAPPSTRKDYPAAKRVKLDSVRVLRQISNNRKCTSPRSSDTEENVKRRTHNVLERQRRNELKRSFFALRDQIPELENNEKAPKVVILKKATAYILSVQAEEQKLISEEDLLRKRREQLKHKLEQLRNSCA
Chain of Nuclear receptor subfamily 4 group A member 2 (Homo sapiens) (P43354 whole entry, looked up): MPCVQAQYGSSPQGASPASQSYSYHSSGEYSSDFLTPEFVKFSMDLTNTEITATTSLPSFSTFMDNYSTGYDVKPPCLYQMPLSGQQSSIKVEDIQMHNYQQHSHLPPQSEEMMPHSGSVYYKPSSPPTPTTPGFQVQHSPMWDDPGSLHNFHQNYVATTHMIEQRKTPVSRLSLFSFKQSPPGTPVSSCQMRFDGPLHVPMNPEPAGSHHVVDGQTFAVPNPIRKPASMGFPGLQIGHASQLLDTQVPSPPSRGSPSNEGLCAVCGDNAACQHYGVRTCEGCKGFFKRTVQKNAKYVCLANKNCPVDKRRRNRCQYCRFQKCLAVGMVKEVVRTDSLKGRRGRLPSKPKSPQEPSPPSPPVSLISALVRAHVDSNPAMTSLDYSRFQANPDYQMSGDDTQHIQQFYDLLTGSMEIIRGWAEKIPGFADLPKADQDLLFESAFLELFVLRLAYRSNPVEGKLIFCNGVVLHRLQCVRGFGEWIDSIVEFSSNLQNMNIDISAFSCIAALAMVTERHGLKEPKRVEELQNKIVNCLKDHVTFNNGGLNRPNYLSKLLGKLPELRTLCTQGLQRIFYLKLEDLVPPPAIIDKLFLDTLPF
Chain of Oxysterols receptor LXR-alpha (Homo sapiens) (Q13133 whole entry, looked up, the tested form may be a part): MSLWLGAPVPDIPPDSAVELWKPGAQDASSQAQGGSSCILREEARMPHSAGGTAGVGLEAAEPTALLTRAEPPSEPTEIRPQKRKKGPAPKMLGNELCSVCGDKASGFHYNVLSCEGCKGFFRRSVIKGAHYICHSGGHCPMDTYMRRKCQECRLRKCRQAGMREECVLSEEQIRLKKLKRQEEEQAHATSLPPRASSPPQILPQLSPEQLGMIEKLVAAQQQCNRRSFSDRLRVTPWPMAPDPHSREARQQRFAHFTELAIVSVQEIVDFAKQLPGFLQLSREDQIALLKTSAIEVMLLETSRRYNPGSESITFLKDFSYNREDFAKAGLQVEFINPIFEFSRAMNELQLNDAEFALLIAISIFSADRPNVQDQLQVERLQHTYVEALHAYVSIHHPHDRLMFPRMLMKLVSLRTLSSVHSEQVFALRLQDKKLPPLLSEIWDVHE

Regarding `OCC(CO)n1cnc(-c2ccc(F)cc2)c1-c1ccnc(Oc2ccccc2)n1`, the outcome in [1], in [2], in [3], in experiment [4], in experiment [5] and in [6] was inactive. Further, the AC50 (as a rule, the concentration at which the activity in the assay is half-maximal) in experiment [7] was 25.3 µM (active).

As for `CCCCCCCCCCCCCCOS(=O)(=O)O`, the call in [1], in experiment [8], in experiment [2], in experiment [3], in experiment [5] and in [7] was inactive.

For the compound `O=C1CCCCC1`, the compound was called inactive in experiment [1], in experiment [9], in experiment [8], in [2], in [3] and in [5]. Besides, the result in experiment [6] and in experiment [7] was inactive.

In the case of `O=C(Oc1ccccc1)c1cccc(C(=O)Oc2ccccc2)c1`, the result in experiment [1], in experiment [9], in experiment [8], in [2], in experiment [3] and in [5] was inactive. Besides, the compound was classed as inactive in experiment [7].

As to `COC(=O)CCCC(=O)OC`, the outcome in [1], in [8], in [2], in experiment [3], in [5] and in experiment [6] was inactive. The compound was classed as inactive in [7].

Regarding `CC(C)(C)c1ccccc1`, the result in experiment [1], in experiment [9], in experiment [8], in experiment [2], in experiment [3] and in experiment [4] was inactive. Moreover, the compound was called inactive in experiment [5] and in [7].

Regarding `O=C1NC(=O)C(c2ccccc2)(c2ccccc2)N1`, the compound was called inactive in experiment [1], in [9], in [8], in experiment [2], in experiment [3] and in experiment [4]. The outcome in experiment [5] and in [7] was inactive.

As for `CC(C)OC(=O)C(C)(C)Oc1ccc(C(=O)c2ccc(Cl)cc2)cc1`, the result in [1], in experiment [2], in experiment [3], in experiment [5] and in experiment [6] was inactive. The concentration at half-maximal activity (AC50) in experiment [8] was 26.9 µM (active); in experiment [7] it was 25 µM (active).

In the case of `O=NO`, the result in experiment [1], in experiment [9], in [8], in experiment [2], in [3] and in [4] was inactive. Further, the compound was called inactive in experiment [5], in experiment [6] and in experiment [7].

Consider `Cc1cc(Cc2ccc(N)c(C)c2)ccc1N`, for which the compound was classed as inactive in experiment [1], in experiment [8], in [2], in experiment [3], in [4] and in experiment [5]. Also, the call in experiment [6] and in experiment [7] was inactive.

Regarding `CCCCC(CC)CO` (configuration not stated), the outcome in [1], in experiment [8], in experiment [2], in experiment [3], in [4] and in [5] was inactive. Also, the compound was classed as inactive in experiment [6] and in experiment [7].

Consider `CN(C)CCCN1c2ccccc2Sc2ccc(Cl)cc21`, for which the outcome in [1], in experiment [9], in [8], in experiment [2], in experiment [3] and in experiment [5] was inactive. Also, the outcome in [6] was inactive. Also, the AC50 in experiment [7] was 11.1 µM (active).

In the case of `C/C=C/C=C/C(=O)O`, the compound was classed as inactive in experiment [1], in experiment [9], in experiment [2], in experiment [3], in [5] and in experiment [7].

For the compound `NCCOCCOCCN`, the compound was classed as inactive in experiment [1], in [9], in experiment [8], in experiment [2], in experiment [3] and in [4]. Moreover, the result in experiment [5], in [6] and in experiment [7] was inactive.

For `Oc1ccc(O)cc1`, the call in experiment [1], in [9], in experiment [8], in [2], in [3] and in experiment [5] was inactive. Also, the outcome in experiment [6] was inactive. In addition, in experiment [7], the concentration at half-maximal activity (AC50) was 16.6 µM (active).

As to `CC(=O)OCC(COC(C)=O)OC(C)=O`, the compound was classed as inactive in experiment [1], in experiment [2], in experiment [3], in experiment [4], in experiment [5] and in experiment [6]. Also, the result in experiment [7] was inactive.

For `CN(C)CCCN(C)CCCN(C)C`, in [10], the half-maximal activity concentration (AC50) is 23.8 µM (active). In addition, the call in experiment [2], in [3], in experiment [4], in experiment [5], in [6] and in [7] was inactive.

Consider `O=C(O)c1cccnc1`, for which the compound was called inactive in experiment [1], in experiment [9], in experiment [8], in experiment [2], in [3] and in [4]. The compound was called inactive in [5], in experiment [6] and in experiment [7].

Take `CN(C)C(=O)NC1(c2ccccc2)CCN(CCC[C@]2(c3ccc(Cl)c(Cl)c3)CCCN(C(=O)c3ccccc3)C2)CC1`: the outcome in experiment [9] and in experiment [2] was inactive. In addition, the AC50 was 4.5 µM (active) in [3]; 3.32 µM (active) in experiment [4]; 5.05 µM (active) in experiment [5]; 2.84 µM (active) in experiment [6]; 1.64 µM (active) in [7].

Consider `CN(C)C(=O)NC1(c2ccccc2)CCN(CC[C@@]2(c3ccc(F)c(F)c3)CN(C(=O)c3ccccc3)CCO2)CC1`, for which the compound was called inactive in experiment [2], in experiment [3], in experiment [4] and in experiment [5]. The concentration at half-maximal activity (AC50) in experiment [7] was 40.8 µM (active).

Regarding `Cc1c(C)c2c(c(C)c1O)CCC(C)(COc1ccc(CC3SC(=O)NC3=O)cc1)O2` (configuration not stated), the outcome in [9], in experiment [8], in experiment [2], in [3], in [5] and in experiment [6] was inactive. The AC50 in experiment [7] was 11 µM (active).

Take `O=C1O[C@H]([C@H](O)CO)C(O)=C1O`: the outcome in experiment [9], in [8], in [2], in experiment [3], in [5] and in experiment [7] was inactive.

(Values after PubChem BioAssay (EPA / NIEHS).)
